NFkB binder = binders of NF-kB p50 subunit, primary screen, biochemical, small molecule microarray, anti-His fluorescence. Nuclear factor NF-kappa-B p105 subunit (Homo sapiens), P19838. anti-His fluorescence binding. calls only. 17,000 compounds, 1.3% hits;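 active = spot fluorescence over background significantly raised, with a chance value under 7% in all four replicate spots of the compound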;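 also: probe protein is his-tagged human p50 processed subunit at 1 µg/ml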
c-Myc SMM = binders of human c-Myc, primary screen, biochemical, small molecule microarray, anti-His fluorescence | Myc proto-oncogene protein (Homo sapiens), P01106 | His-c-Myc binding | calls only | 17,000 compounds, 1.5% hits | AID 624141, 2012;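 active = spot fluorescence over background with P-value below 7% in all four replicate spots, showing protein binding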
p53 PUMA act = mutant p53 pathway re-activators, primary screen, cell-based, SW480, luciferase, single point, HTS. AID 624151, 2012. SW480 PUMA-promoter luciferase, p53 mutant reactivation. 28,000 compounds, 1.5% hits. activation, % at 9.98 µM; in the data active = activation above about 52%
STAT3 binder = STAT3 binders, primary screen, biochemical, small molecule microarray, single point, set 2. His-STAT3 binding, anti-His fluorescence. calls only. 17,000 compounds, 0.2% hits;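 active = compounds whose four printed spots each show fluorescence over background unusually high for their array block, chance value under 7%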
Target sequence (P40763 whole entry, looked up): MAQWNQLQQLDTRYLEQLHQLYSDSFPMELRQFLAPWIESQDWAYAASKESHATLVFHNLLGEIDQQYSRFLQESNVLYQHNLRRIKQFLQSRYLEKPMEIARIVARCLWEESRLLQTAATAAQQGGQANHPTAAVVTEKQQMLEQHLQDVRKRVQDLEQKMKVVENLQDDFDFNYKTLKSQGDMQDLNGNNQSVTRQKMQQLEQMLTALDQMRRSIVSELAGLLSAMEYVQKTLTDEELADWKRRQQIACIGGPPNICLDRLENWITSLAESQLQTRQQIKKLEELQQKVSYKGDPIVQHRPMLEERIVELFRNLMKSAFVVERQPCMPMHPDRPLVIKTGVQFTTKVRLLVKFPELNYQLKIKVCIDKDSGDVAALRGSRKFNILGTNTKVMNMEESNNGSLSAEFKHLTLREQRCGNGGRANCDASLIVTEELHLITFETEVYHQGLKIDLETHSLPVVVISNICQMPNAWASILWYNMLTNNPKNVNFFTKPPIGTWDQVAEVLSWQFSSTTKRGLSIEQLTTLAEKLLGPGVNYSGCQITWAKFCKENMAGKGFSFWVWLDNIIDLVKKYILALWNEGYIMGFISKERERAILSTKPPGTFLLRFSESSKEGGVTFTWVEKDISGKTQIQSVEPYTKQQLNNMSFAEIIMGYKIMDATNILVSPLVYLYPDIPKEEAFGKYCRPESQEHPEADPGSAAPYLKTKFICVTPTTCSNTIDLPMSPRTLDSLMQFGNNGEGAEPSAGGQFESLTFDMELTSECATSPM
p53 mut binder = binders of human mutant p53, primary screen, biochemical, small molecule microarray, anti-GST fluorescence. mutant tumor protein p53 (GST-tagged), Homo sapiens. small molecule microarray binding. calls only. 17,000 compounds, 0.4% hits. AID 624136, 2012;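 active = compounds whose four printed spots each glow above background more than chance allows, each with a p-value under 7%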
Hits are given with their value; . = inactive; / = not tested or not shown; + = active, no number. Shown are actives, neighbours in structure and some others; about 2.6% of the full set was active somewhere.

SMILES | NFkB binder | c-Myc SMM | p53 PUMA act | STAT3 binder | p53 mut binder
OC(c1ccccc1)c1nc2ccccc2n1CCOc1ccccc1 (stereo unspecified) | / | / | . | / | /
COc1ccc(CN(C)C[C@H]2OCCCC[C@@H](C)Oc3ccc(NC(=O)Nc4c(C)noc4C)cc3C(=O)N([C@@H](C)CO)C[C@@H]2C)cc1 | . | . | . | . | .
S=C(NCC1CCCO1)Nc1cnn(Cc2ccc(Cl)cc2)c1 (stereo unspecified) | . | + | . | . | .
CC1=CC(/C=C(\C)CCC(O)C(O)/C=C/C(=O)O)C2(O)C(=O)NC(CC(C)C)C2C1C (stereo unspecified) | . | . | . | . | .
CCc1ccc2oc(-c3cc(NC(=O)COc4ccc(OC)cc4)ccc3Cl)nc2c1 | / | / | . | / | /
COc1cc2nc(COc3ccccc3[N+](=O)[O-])oc(=O)c2cc1OC | / | / | . | / | /
C[C@H](CO)N1C[C@H](C)[C@@H](CN(C)Cc2ccc(-c3ccccc3)cc2)OCc2cn(nn2)CCCC1=O | . | . | / | . | .
CS(=O)(=O)Nc1ccc2c(c1)[C@H]1C[C@H](CC(=O)NCc3ccc(-c4ccccc4)cc3)O[C@H](CO)[C@H]1O2 | / | / | . | / | /
C[C@H](CO)N1C[C@H](C)[C@H](CN(C)C(=O)Nc2cccc3ccccc23)Oc2ccc(NC(=O)CCC(F)(F)F)cc2CC1=O | . | . | . | . | .
Cc1noc(C)c1S(=O)(=O)N(C)C[C@@H]1OCCCC[C@H](C)Oc2ccc(NC(=O)NC(C)C)cc2C(=O)N([C@@H](C)CO)C[C@H]1C | . | . | . | . | .
COc1ccc(NC(=O)COc2cc(C)cc(C)c2C)c([N+](=O)[O-])c1 | / | / | . | / | /
Cc1ccc(NC(=O)CCCOc2ccccc2)c([N+](=O)[O-])c1 | / | / | 79.1 | / | /
C=CC[C@]1(C(=O)NCCCOC)COC(c2ccc(OCCCO)cc2)=N1 | + | + | / | . | .
CNC[C@@H]1Oc2ccc(NS(=O)(=O)c3cn(C)cn3)cc2CC(=O)N([C@H](C)CO)C[C@@H]1C | + | . | . | . | .
O=C(COc1ccc2ccccc2c1Br)Nc1cccnc1 | / | / | 79.9 | / | /
C=CC1(C)C=C2CCC3C(C)(C)C(O[C@@H]4O[C@@H](CO)[C@H](O)[C@H]4O)CCC3(C)C2CC1O[C@@H]1O[C@H](C)[C@H](O)[C@H](O)[C@H]1O (stereo partly specified) | + | . | . | . | .
C[C@H]1CN([C@@H](C)CO)C(=O)c2cc(NC(=O)CCCN(C)C)ccc2O[C@H]1CN(C)Cc1ccc2c(c1)OCO2 | . | . | / | . | .
CC1OC(OC2C(OC3C(O[C@H]4CC[C@@]5(C)C(CC[C@]6(C)C5CC=C5C7CC(C)(C)CC(O)[C@]7(C)CC[C@]56C)C4(C)C)OC(C(=O)O)C(O)C3O)OCC(O)C2O)C(O)C(O)C1O (stereo partly specified) | + | + | . | . | .
C=C1CCC2(C(=O)O)CCC3(C)C(=CCC4C5(C)C[C@@H](O)[C@H](O)C(C)(CO)C5CCC43C)C2C1C (stereo partly specified) | + | + | . | . | .
O=C(c1ccc(F)cc1)n1nc(-c2ccc(Cl)cc2)nc1NCc1ccco1 | / | / | 149.6 | / | /
CC1CCc2c(sc(NC(=O)c3nc4ncccn4n3)c2C(N)=O)C1 (stereo unspecified) | / | / | 58.5 | / | /
N#Cc1ccccc1OCCCCSc1ncccn1 | / | / | 102 | / | /
CCOC(=O)c1c(NC(=S)NC(=O)c2ccc(OC)c([N+](=O)[O-])c2)sc2c1CCC2 | . | + | . | . | .
C[C@@H]1CN([C@@H](C)CO)C(=O)c2cc(NC(=O)NC3CCCCC3)ccc2O[C@H]1CN(C)C(=O)NC1CCCCC1 | . | + | . | . | .
C[C@@H]1CN([C@@H](C)CO)C(=O)c2cc(N(C)C)ccc2O[C@@H](C)CCCCO[C@H]1CN(C)C(=O)Nc1cccc2ccccc12 | . | + | . | . | .
COc1ccc(S(=O)(=O)N(C)C[C@@H]2Oc3ccc(NC(=O)Cn4cnnn4)cc3C(=O)N([C@@H](C)CO)C[C@H]2C)cc1 | . | . | . | . | .
C[C@@H]1CCCCO[C@@H](CN(C)C(=O)C2CCCCC2)[C@@H](C)CN([C@H](C)CO)C(=O)c2cc(NS(=O)(=O)c3cccs3)ccc2O1 | + | + | . | . | .
COCC#Cc1ccc2c(c1)O[C@H](CN(C)C(=O)C1CCCCC1)[C@H](C)CN([C@H](C)CO)S2(=O)=O | / | / | . | / | /
